Several values for one entry are separate records, joined by “and”; a condition that tells them apart may be missing. Equal values may be shown once. Inconclusive results are not listed. Some structures have more than one record in an assay (separate samples or runs), and their calls can disagree. Activity calls are given as the source filed them. Rule for the calls, unless noted: active = hit-call score of the fitted dose curve at least 0.9, where 1 is the maximum; inconclusive = response in the unintended direction; inactive = score below 0.9.

Tested on in the first assay: not listed separately
Kind of assay: Tanguay_ZF_120hpf_SWIM_legacy: (Legacy) Oregon State University Tanguay Lab 120 Hour Post-fertilization zebrafish Assay for Swim Bladder Malformation (AID 2283654).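 Note: swim bladder malformation in each larva scored yes or no under brightfield.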
Settings: not given
The method in brief: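 Dechorionated wild-type Tropical 5D zebrafish embryos, one per well from 6 hpf, were statically exposed at 28C until 120 hpf in 0.64% DMSO. Swim bladder malformation scored as present/absent by brightfield microscopy; not scored in dead larvae.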
Regarding `COCCO`, the molecule was classed as inactive.

For `O=C(O)C1(C(=O)Nc2ccc(Cl)cc2Cl)CC1`, the result was inactive.

Take `CCCCC(CC)CN1C(=O)C2C3C=CC(C3)C2C1=O` (stereo unspecified): the call was inactive.

For `CCCCOCCOCCOCc1cc2c(cc1CCC)OCO2`, the molecule was classed as inactive.

`CCOC(=O)C(C)Oc1ccc(Oc2nc3ccc(Cl)cc3o2)cc1` (stereo unspecified): the molecule was classed as inactive.

Regarding `CC(=O)[C@H]1CC[C@H]2[C@@H]3CCC4=CC(=O)CC[C@]4(C)[C@H]3CC[C@]12C`, the call was inactive.

For `CCSC(=O)N(CC(C)C)CC(C)C`, the molecule was classed as inactive.

Take `CCN(Cc1c(F)cccc1Cl)c1c([N+](=O)[O-])cc(C(F)(F)F)cc1[N+](=O)[O-]`: the outcome was inactive.

Take `CCOC(=O)C(C)Oc1ccc(Oc2cnc3cc(Cl)ccc3n2)cc1` (stereo unspecified): the molecule was classed as inactive.

Tested on in the next assay: not listed separately
Nature of the assay: Tanguay_ZF_120hpf_TRUN_legacy: (Legacy) Oregon State University Tanguay Lab 120 Hour Post-fertilization zebrafish Assay for Truncated Body (AID 2283655).
Settings: not given
In a few lines:
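Dechorionated Tropical 5D wild-type embryos placed singly from 6 hpf and statically exposed to 120 hpf at 28C, final DMSO 0.64%. Truncated body scored as present/absent by brightfield; not scored in dead embryos.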
With `CCN(CC)C(=O)c1cccc(C)c1`, the outcome was inactive.

`N#CSCSc1nc2ccccc2s1`: the outcome was inactive.

Consider `COc1c(Cl)ccc(Cl)c1C(=O)O`, for which the outcome was inactive.

Regarding `O=C(c1ccccc1)C1CCCCC1`, the molecule was classed as inactive.

As for `CCNc1nc(N)nc(Cl)n1`, the call was inactive.

The term AC50 denotes the midpoint of the concentration-response curve, whichever way the signal moves. In the case of `CC(C)(c1ccc(O)cc1)c1ccc(O)cc1`, the half-maximal activity concentration (AC50) is 25.9 µM (active) and 43.8 µM (active); the molecule was classed as inactive.

As for `Cc1nn(C)c(Oc2ccccc2)c1C=NOCc1ccc(C(=O)OC(C)(C)C)cc1`, the result was inactive.

As to `CC1(C)C(C=C(Cl)Cl)C1C(=O)OCc1cccc(Oc2ccccc2)c1` (stereo unspecified), the outcome was inactive.

For `CCCCCOC(=O)COc1cc(N2C(=O)C3=C(CCCC3)C2=O)c(F)cc1Cl`, the molecule was called inactive.

As for `CCC(C)OC(=O)N1CCCCC1CCO` (stereo unspecified), the result was inactive.

For `O=C(O)c1ccccc1`, the molecule was called inactive.

As for `O=C(c1ccc(O)cc1O)c1ccc(O)cc1O`, the molecule was called inactive.

For the molecule `CC(C)CCCCCCc1ccc(O)cc1`, the molecule was classed as inactive.

Regarding `C[C@]12C[C@H](O)[C@H]3[C@@H](CCC4=CC(=O)CC[C@@]43C)[C@@H]1CC[C@@H]2C(=O)CO`, the call was inactive.

In the case of `S=C([S-])NCCNC(=S)[S-].[Mn+2]`, the call was inactive.

Consider `S=C(S)NCCNC(=S)S.[Mn+2].[S-]C([S-])=NCCN=C([S-])[S-].[Zn+2]`, for which the result was inactive.

On to `COCCO`, for which the outcome was inactive.

In the case of `O=C(O)C1(C(=O)Nc2ccc(Cl)cc2Cl)CC1`, the molecule was classed as inactive.

Regarding `CCCCC(CC)CN1C(=O)C2C3C=CC(C3)C2C1=O` (stereo unspecified), the outcome was inactive.

On to `CCCCOCCOCCOCc1cc2c(cc1CCC)OCO2`, for which the half-maximal activity concentration (AC50) is 48 µM (active).

Turning to `CCOC(=O)C(C)Oc1ccc(Oc2nc3ccc(Cl)cc3o2)cc1` (stereo unspecified), the call was inactive.

With `CC(=O)[C@H]1CC[C@H]2[C@@H]3CCC4=CC(=O)CC[C@]4(C)[C@H]3CC[C@]12C`, the molecule was classed as inactive.

Take `CCSC(=O)N(CC(C)C)CC(C)C`: the call was inactive.

Turning to `CCN(Cc1c(F)cccc1Cl)c1c([N+](=O)[O-])cc(C(F)(F)F)cc1[N+](=O)[O-]`, the call was inactive.

Take `CCOC(=O)C(C)Oc1ccc(Oc2cnc3cc(Cl)ccc3n2)cc1` (stereo unspecified): the result was inactive.

Tested on in the next assay: not listed separately
Kind of assay: Tanguay_ZF_120hpf_NC_legacy: (Legacy) Oregon State University Tanguay Lab 120 Hour Post-fertilization zebrafish Assay for Notochord and Tail Malformation (AID 2283656).
Settings: not given
The method in brief: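 Dechorionated 5D zebrafish, 1/well from 6 hpf; static exposure to 120 hpf, 28C, sealed, dark; final DMSO 0.64% v/v. NC scored binary (present/absent); dead embryos not scored. Fit vs DMSO baseline, gain direction.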
With `CCN(CC)C(=O)c1cccc(C)c1`, the call was inactive.

`N#CSCSc1nc2ccccc2s1`: the outcome was inactive.

With `COc1c(Cl)ccc(Cl)c1C(=O)O`, the outcome was inactive.

For the molecule `O=C(c1ccccc1)C1CCCCC1`, the outcome was inactive.

`CCNc1nc(N)nc(Cl)n1`: the molecule was called inactive.

In the case of `CC(C)(c1ccc(O)cc1)c1ccc(O)cc1`, the molecule was called inactive.

Consider `CCOC(=O)NCCOc1ccc(Oc2ccccc2)cc1`, for which the molecule was classed as inactive.

With `CCCCOC(=O)C(C)Oc1ccc(Oc2ccc(C(F)(F)F)cn2)cc1` (stereo unspecified), the molecule was called inactive.

Take `CC1(C)C(C=C(Cl)Cl)C1C(=O)OCc1cccc(Oc2ccccc2)c1` (stereo unspecified): the outcome was inactive.

`CCCCCOC(=O)COc1cc(N2C(=O)C3=C(CCCC3)C2=O)c(F)cc1Cl`: the result was inactive.

Regarding `CCC(C)OC(=O)N1CCCCC1CCO` (stereo unspecified), the outcome was inactive.

With `O=C(O)c1ccccc1`, the outcome was inactive.

In the case of `O=C(c1ccc(O)cc1O)c1ccc(O)cc1O`, the molecule was classed as inactive.

With `CC(C)CCCCCCc1ccc(O)cc1`, the result was inactive.

`C[C@]12C[C@H](O)[C@H]3[C@@H](CCC4=CC(=O)CC[C@@]43C)[C@@H]1CC[C@@H]2C(=O)CO`: the result was inactive.

Turning to `S=C([S-])NCCNC(=S)[S-].[Mn+2]`, the molecule was called inactive.

With `S=C(S)NCCNC(=S)S.[Mn+2].[S-]C([S-])=NCCN=C([S-])[S-].[Zn+2]`, the result was inactive.

In the case of `COCCO`, the molecule was called inactive.

For `O=C(O)C1(C(=O)Nc2ccc(Cl)cc2Cl)CC1`, the result was inactive.

Regarding `CCCCC(CC)CN1C(=O)C2C3C=CC(C3)C2C1=O` (stereo unspecified), the outcome was inactive.

On to `CCCCOCCOCCOCc1cc2c(cc1CCC)OCO2`, for which the molecule was called inactive.

For `CCOC(=O)C(C)Oc1ccc(Oc2nc3ccc(Cl)cc3o2)cc1` (stereo unspecified), the outcome was inactive.

With `CCSC(=O)N(CC(C)C)CC(C)C`, the molecule was classed as inactive.

In the case of `CCN(Cc1c(F)cccc1Cl)c1c([N+](=O)[O-])cc(C(F)(F)F)cc1[N+](=O)[O-]`, the outcome was inactive.

In the case of `CCOC(=O)C(C)Oc1ccc(Oc2cnc3cc(Cl)ccc3n2)cc1` (stereo unspecified), the result was inactive.

Read-out in another assay: solute carrier (SLC10A1), SLC10A1 (gene 6554)
Kind of assay: LTEA_HepaRG_SLC10A1: Life Technologies and Expression Analysis (LTEA) Assay for solute carrier (SLC10A1) using HepaRG (AID 2283657; active = hit-call score of the fitted dose curve at least 0.9, where 1 is the maximum; inactive = score below 0.9). Conditions: mRNA level, 48 h; actives raise or lower the signal. In a few lines:
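HepaRG cells (single lot) exposed 48 h in serum-free induction medium, 8-point half-log series from 100 uM top in 0.5% DMSO, duplicate. SLC10A1 mRNA by qRT-PCR normalised to ACTB, GAPDH, POLR2A; bidirectional fit versus DMSO.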
In the case of `N#CSCSc1nc2ccccc2s1`, the half-maximal activity concentration (AC50) is 83.6 µM (active).

For the molecule `O=C(O)c1ccccc1`, the molecule was classed as inactive.

With `S=C([S-])NCCNC(=S)[S-].[Mn+2]`, the AC50 is 9.93 µM (active).

For `S=C(S)NCCNC(=S)S.[Mn+2].[S-]C([S-])=NCCN=C([S-])[S-].[Zn+2]`, the concentration at half-maximal activity (AC50) was 1.74 µM (active).

Take `COCCO`: the molecule was classed as inactive.

As for `CCCCOCCOCCOCc1cc2c(cc1CCC)OCO2`, the AC50 was 67.7 µM (active).

The record behind these values is PubChem BioAssay (EPA / NIEHS).
